Sampled rows, rich in hits. Any-hit rate of the full collection: about 5.7%.
GLP-1R agonist = agonists of human GLP-1 receptor; P43220; HEK293 GLP-1R CRE-luciferase, luminescence, 4-6 h; cells express a hypersensitive GLP-1R form; Potency, µM (titrated, usually from 45.6 µM), inactives show at the top dose activation, most hits filed as activators; 380,000 tested, 0.007% active; further: potency means the concentration at half of the fitted maximal effect; % of control where 0% means no effect
Target sequence (P43220 whole entry, looked up): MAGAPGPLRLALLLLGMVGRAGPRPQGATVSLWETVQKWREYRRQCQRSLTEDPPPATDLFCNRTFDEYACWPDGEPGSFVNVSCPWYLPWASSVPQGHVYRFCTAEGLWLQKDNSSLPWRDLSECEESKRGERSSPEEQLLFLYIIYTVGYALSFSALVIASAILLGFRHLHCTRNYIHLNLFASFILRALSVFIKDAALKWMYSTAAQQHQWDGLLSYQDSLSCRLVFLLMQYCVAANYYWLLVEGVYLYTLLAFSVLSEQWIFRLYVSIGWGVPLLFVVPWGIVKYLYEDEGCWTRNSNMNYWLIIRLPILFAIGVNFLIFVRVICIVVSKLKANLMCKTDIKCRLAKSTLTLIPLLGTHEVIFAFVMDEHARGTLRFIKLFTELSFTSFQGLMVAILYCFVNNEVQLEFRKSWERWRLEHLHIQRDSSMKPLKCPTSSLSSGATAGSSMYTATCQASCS
D3 antag = blocks the human D3 dopamine receptor; P35462; D3R cells, DiscoveRx beta-arrestin luminescence, antagonist mode; active compounds read low; max response, negative = inhibition, %; 360,000 tested, 2.5% active; AID 652054; in the data active means max response below about -50%; inconclusive means no clear call, values can overlap the other calls; further: on the % scale 0 is the no-effect control and ±100 the full control effect
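Cells plated overnight at 1500 cells/well, then exposed to library compounds with dopamine controls for 90 minutes at 37 degrees C. DiscoveRx reagent added for 30–60 minutes at room temperature; luminescence read, quantitative HTS format.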
ClpP mod = qHTS Assay for Activators of ClpP. purified B. subtilis ClpP, FRET peptide cleavage, 20 min. Potency, µM (doses to about 57.5 µM), for inactives: at the top dose activity change, negative = active. 340,000 tested, 1.9% active. AID 651965, 2013; active means well fitted falling curve with a large enough effect; inconclusive means small, poorly fitted or top-dose-only effect; inactive means no such curve, though single readings can be large or run the other way; further: potency means the concentration at half of the fitted maximal effect; the source files actives as falling curves though it sought activators and does not explain the sign; nearly all actives have a fitted effect of over 65% in size
Target sequence (P80244 whole entry, looked up): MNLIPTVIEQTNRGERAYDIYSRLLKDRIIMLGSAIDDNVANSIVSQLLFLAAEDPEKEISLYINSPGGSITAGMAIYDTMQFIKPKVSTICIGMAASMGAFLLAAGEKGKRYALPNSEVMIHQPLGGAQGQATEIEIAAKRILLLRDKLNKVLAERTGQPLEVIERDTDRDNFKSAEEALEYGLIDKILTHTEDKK
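Purified B. subtilis ClpP, 10 microg/mL final in Tris/HCl pH8 with KCl, BSA, glycerol and Tween-20, cleaved an Abz/nitrotyrosine-quenched decapeptide. Fluorescence (ex 320, em 430) was read at 0 and 20 min at room temperature. Delta was normalized to 5.8 microM ADEP and DMSO/no-enzyme controls.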
HEK293 tox = cytotoxicity in counter-screen for GLP-1R inverse agonists | HEK293 cAMP-luciferase reporter cells, luminescence, 24 h | Potency, µM (top dose mostly 38.3 µM), for inactives: at the top dose activity change, negative = inhibition, most hits filed as inhibitors | 410,000 tested, 0.13% active;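 further: loss of luciferase light is scored as toxicity; potency means the concentration at half of the fitted maximal effect; on the % scale 0 is the no-effect control and ±100 the full control effect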
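1536-well qHTS counterscreen of the MLSMR; 200 cells/uL, 12 h pre-incubation, 23 nL cpd, 24 h at 37 deg C 5% CO2, luciferase detection reagent, 12 min RT, luminescence. Inhibition = undesired.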
DRD3 agonist = activates the human D3 dopamine receptor | 410,000 tested, 0.58% active | max activation, % | D3R DiscoveRx beta-arrestin cells, luminescence, 90 min | P35462 | AID 652048; in the data active means max activation above about 30%; further: 0% is about no effect
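Agonist-mode cell screen: cells plated at 1500/well and incubated overnight at 37 °C, then exposed to library compounds for 90 min at 37 °C. Detection reagent was added for 30–60 min at room temperature, and luminescence was read.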
GLP1R inv ag = acts as inverse agonist at human GLP-1 receptor. P43220. HEK293 GLP-1R CRE-luciferase, luminescence, 24 h; GLP-1R form is constitutively active. Potency, µM (titrated, usually from 38.3 µM), inactives show at the highest dose activity change, negative = inhibition, most hits filed as inhibitors. 410,000 tested, 1.6% active. AID 624417; further: potency means the concentration at half of the fitted maximal effect; on the % scale 0 is the no-effect control and ±100 the full control effect; nearly all actives have a fitted effect of over 55% in size
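Inverse agonists were sought by their lowering of basal cAMP reporter luciferase output in HEK293 cells stably carrying constitutively active human GLP-1R, after 24 h compound treatment.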
* marks the source's active call; other numbers are inactive results; ? = inconclusive; . = no result given. Unless noted, the call rests on the fitted dose curve; in most records, active means well fitted curve in the direction sought with a large enough effect; inconclusive means small, poorly fitted or top-dose-only effect, or another doubt; inactive means no such curve, though single readings can be large; an effect the other way counts as inactive or inconclusive.

SMILES	GLP-1R agonist	D3 antag	ClpP mod	HEK293 tox	DRD3 agonist	GLP1R inv ag
O=C(NCC(c1cccs1)N1CCc2ccccc21)c1ccccc1 (centres undefined)	-2%	21	-2%	?	-4	7.1µM*
CCNC(=O)C1(C)CCCN1C(=O)c1ccc2c(c1)OCO2 (centres undefined)	-4%	6	-1%	-2%	87*	14%
Cn1cnc(S(=O)(=O)N2CCCCC2c2cc(C(=O)Nc3cccc(C#N)c3)no2)c1 (centres undefined)	4%	-80*	-3%	3%	-22	7%
Cc1ccccc1NS(=O)(=O)c1ccc(C(=O)NCC(c2ccco2)N(C)C)cc1 (centres undefined)	6%	-57*	-3%	0%	-14	?
CNc1c(Br)cc(/C=C2\C=Cc3ccccc32)cc1Br	.	.	1%	.	.	.
COc1ccc(Nc2cc(C)c3c(O)cccc3n2)cc1	1%	1	-16%	-26%	2	13µM*
CC1CN(CCOCCSc2ccccc2)CC(C)O1 (centres undefined)	-9%	-67*	0%	-6%	-4	-2%
O=C(N/N=C/c1ccc(OCc2ccccc2)cc1)c1cc[n+](Cc2ccccc2)cc1	8%	-59*	0%	-14%	-3	13%
Cn1c(=O)[nH]c(=O)c2c1nc(N1CCNCC1)n2Cc1ccccc1	-6%	-17	2%	5%	3	6%
Cc1ccc(NC(=O)c2ccc(NCCCN3CCOCC3)c([N+](=O)[O-])c2)cc1Cl	9%	-51*	-1%	?	-15	?
CC(C)(C)c1ccc(/C=C(\c2nc3ccccc3[nH]2)S(=O)(=O)c2ccccc2)cc1	-3%	-66*	-1%	?	-10	?
CC(=O)N(C(C)=O)c1nc(-c2ccccc2)cn1/N=C/c1ccccc1	1%	-4	32µM*	?	6	7.9µM*
CN(C)Cc1nc2c(c(=O)[nH]1)C1(CCCCC1)Cc1ccccc1-2	-2%	-29	-2%	5%	-19	-17%
CNc1ccc(/C=C2\COc3ccccc3C2=O)cc1[N+](=O)[O-]	14%	9	3%	2%	0	10%
CC(C)c1nn2c(=O)cc(COC(=O)c3ccccc3NC(=O)c3cccc(Cl)c3)nc2s1	.	.	10µM*	4%	19	8%
O=C(NCc1noc2ccccc12)Nc1ccc(F)cc1F	.	.	2%	-27%	-20	-22%
Cc1ccc(CN2CC(N3CCN(CCO)CC3)CS2(=O)=O)cc1 (centres undefined)	2%	-61*	-8%	2%	-4	-4%
COc1cc(N=Nc2ccccc2C(=O)O)ccc1O	-10%	-58*	-1%	-20%	-5	31%
COc1ccc(C(NC(=O)C2CCN(CCOc3ccc(Cl)cc3Cl)CC2)c2ccccn2)cc1 (centres undefined)	2%	-70*	-2%	?	-24	?
CCn1c(-c2cc(Br)cc(OC)c2O)nc2cc(S(=O)(=O)N(C)C)ccc21	-5%	-5	-1%	-5%	37*	0%
C=C(c1nc2ccccc2s1)C1Cc2cccc3c2N(CCC3)C1 (centres undefined)	.	.	0%	.	.	.
Cc1cccc(/C=N\NC(=O)c2csnn2)c1	-17%	-91*	-14%	56%	-14	8%
Cc1cc(N2CCN(c3cccc(C)c3C)CC2)n2cnnc2n1	.	.	-3%	2%	9	10%
COc1ccc(C(=O)NNc2ncnc3c2cnn3-c2cccc(Cl)c2)cc1OC	.	.	-1%	1%	9	5%
Cc1cccc(N2CCN(C(=O)CCn3c(=O)c4cccn4c4cccnc43)CC2)c1C	.	.	-17%	17%	-9	6%
SMILES	GLP-1R agonist	D3 antag	ClpP mod	HEK293 tox	DRD3 agonist	GLP1R inv ag
CCN(CC(=O)NC(=O)NCc1ccco1)Cc1nc2ccccc2c(=O)[nH]1	0%	0	-18%	11µM*	-7	-12%
CC(C)OC(=O)Nc1ccc(Oc2c(F)c(F)c(F)c(F)c2F)cc1	2%	-24	0%	-9%	1	?
CC(C)c1ccc(Nc2sc(C(=O)c3ccccc3)c(N)c2S(=O)(=O)c2ccccc2)cc1	.	.	-9%	-3%	0	-15%
CCc1nc2ccc(C(=O)NC3CCN(Cc4ccccc4)CC3)cn2c1N(CC)Cc1cccc(Br)c1	-16%	-78*	-15%	?	-13	?
Cc1nnc(-c2ccc(Cl)cc2)nc1NCCN(C)C	1%	-6	.	-3%	-1	-26%
CN(C)CCNC(=O)C(=O)Nc1ccc2c(c1)N(S(=O)(=O)c1cccs1)CCC2	12%	0	-7%	4.5µM*	2	?
CC1CCCN(CCSc2ccc(Cl)cc2)C1 (centres undefined)	-3%	?	2%	8%	-13	-11%
CN(C)CCCN(C(=O)c1cc2ccccc2oc1=O)c1nc2ccc(F)cc2s1	-2%	-9	-3%	-22%	-2	?
CCc1ccc(NC(=O)CC2C(=O)N(c3ccc(F)cc3)C(=O)N2Cc2ccc(F)cc2)cc1 (centres undefined)	.	.	4%	0%	6	?
CC(C)C[C@@H](CNCC(=O)[C@H](CC(C)C)NC(=O)c1[nH]cnc1C(=O)N[C@@H](C)CN)NC(=O)c1nc[nH]c1C(=O)N[C@@H](Cc1ccccc1)C(=O)O	24%	0	0%	-2%	-15	-5%
C#CCn1cnc2c(cnn2-c2ccc(F)cc2)c1=O	.	.	-9%	-10%	4	2%
Cc1ccc(-n2ncc(C(=O)NCCc3ccccc3)c2C2CCN(C(=O)OC(C)(C)C)CC2)c(C)c1	.	.	2%	-4%	-2	?
CC(C)(C)CC(C)(C)NCC(O)COc1ccc2c(c1)CCC2 (centres undefined)	-4%	-63*	-1%	?	3	10µM*
COc1ccc2c(c1OC)C(=O)OC2Nc1nc(-c2ccc(-c3ccccc3)cc2)cs1 (centres undefined)	6%	-14	16µM*	4%	0	14%
Cc1ccc2c(=O)cc(C(=O)Nc3ccc(S(=O)(=O)Nc4onc(C)c4C)cc3)oc2c1C	.	.	1%	-21%	8	16%
CCCNC(=O)c1ccc2c(=O)c(O)c(-c3ccc(F)cc3)[nH]c2c1	2%	-13	-6%	-10%	14	13%
CCn1nc(C)cc1-c1nnc(Sc2ncc([N+](=O)[O-])s2)n1C	-7%	-117*	1%	-21%	-25	?
O=C(CN1CCSC1=NCc1ccccc1)c1ccc(Cl)cc1	14%	-67*	-3%	-5%	-15	?
